These results are taken from PubChem BioAssay (NCI).

Compounds without any hit were thinned out: in the full panel of roughly 83,000, 20% have a hit.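 Interpretation: 100, growth as untreated; towards 0, rising growth inhibition; 0, no net growth; 0 to -100, cell death. Compounds scoring below 10 were considered active.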 Unmarked numbers belong to inactive results. Active and inactive are the calls of the source.

Some test systems named below: DU-145 prostate; K-562 leukemia; MALME-3M melanoma; MDA-MB-231 breast; RXF 393 renal; SF-268 CNS; SF-295 CNS; SF-539 CNS; UACC-257 melanoma; M14 melanoma.
Common to all, as to assay: NCI-60 one-dose screen, 48 h (100 = growth as untreated, 0 = no growth, -100 = all killed)
Details in all cases: 10 µM

For the compound `Cc1ccc(NCC(=O)Nn2c(COc3ccccc3)nc3ccccc3c2=O)cc1`, the growth in the experiment with DU-145 prostate was 85.9%; with K-562 leukemia it was 88.2%; in the experiment on MALME-3M melanoma, 80.8%; with MDA-MB-231 breast it was 62%; with RXF 393 renal, 51.3%; in the experiment on SF-268 CNS it was 49.8%. Further, the growth was 58% in the experiment on SF-295 CNS, 51.4% with SF-539 CNS, 83.6% in the experiment on UACC-257 melanoma and 93.3% in the experiment on M14 melanoma.
Take `CCCCCCCCCCCCCCCCCCCC(=O)NCCc1c[nH]c2ccc(OC(=O)NOCCOCCOCCOCCOCCOCCOCCOCCOCCOCCOCCOCCOCCOCCOCCOCCOCCOCCOCCOCCOCCOCCOC)cc12`: the growth with DU-145 prostate is 21.4%; in the experiment on K-562 leukemia, 8.69% (active); with MALME-3M melanoma, 8.02% (active); in the experiment on MDA-MB-231 breast it was -74.1% (active); in the experiment on RXF 393 renal it was 12%; in the experiment on SF-268 CNS, 16.5%. Further, the growth in the experiment on SF-295 CNS was -28.5% (active); in the experiment on SF-539 CNS, -13.8% (active); in the experiment on UACC-257 melanoma, 6.88% (active); with M14 melanoma, -18.8% (active).
Turning to `O=C(Cn1nc(-c2ccccc2)ccc1=O)NN1C(=O)c2ccccc2C1=O`, the growth in the experiment on DU-145 prostate was 105%; with K-562 leukemia, 99.8%; with MALME-3M melanoma it was 90.1%; in the experiment on MDA-MB-231 breast, 100%; in the experiment with SF-268 CNS it was 97.9%; with SF-295 CNS it was 96.5%. The growth is 91.2% in the experiment with SF-539 CNS, 113% in the experiment on UACC-257 melanoma and 107% with M14 melanoma.
With `N#Cc1c(NC(=O)c2ccc(C(F)(F)F)cc2)sc2c1CCC(=O)C2`, the growth in the experiment on DU-145 prostate was 23.1%; in the experiment on K-562 leukemia, 7.26% (active); with MALME-3M melanoma it was -54.2% (active); in the experiment on MDA-MB-231 breast, -84.4% (active); with SF-268 CNS it was -37.6% (active); in the experiment on SF-295 CNS, -95.3% (active). For the same compound, the growth was -89.2% (active) in the experiment with SF-539 CNS, -71.1% (active) with UACC-257 melanoma and -78.5% (active) with M14 melanoma.
Regarding `O=c1[nH]c2ccccc2cc1CSc1ccc(Nc2nccc(-c3ccc4ccccc4c3)n2)cc1`, the growth is 25.5% in the experiment with DU-145 prostate; 64% in the experiment on K-562 leukemia; 39% in the experiment on MALME-3M melanoma; 30.5% in the experiment on MDA-MB-231 breast; 72.1% in the experiment with SF-268 CNS; 89.6% with SF-295 CNS. The growth in the experiment on SF-539 CNS is 16.1%; in the experiment on UACC-257 melanoma it was 105%; in the experiment with M14 melanoma, 69.8%.
As for `O=C(CSc1nnc(-c2c[nH]c3ccccc23)n1-c1ccccc1)Nc1ccc(C(=O)/C=C/c2cccc([N+](=O)[O-])c2)cc1`, the growth in the experiment on DU-145 prostate is 95.9%; with K-562 leukemia it was 86.1%; in the experiment on MALME-3M melanoma it was 90.9%; in the experiment on MDA-MB-231 breast it was 91.7%; in the experiment with SF-268 CNS, 78.8%; in the experiment with SF-295 CNS, 88.4%. For the same compound, the growth was 89.6% with SF-539 CNS, 102% in the experiment on UACC-257 melanoma and 94.1% in the experiment with M14 melanoma.
For the compound `CC(=O)c1cc(C(=O)c2ccc3c(c2)NC(=O)CO3)n2ccc3ccccc3c12`, the growth in the experiment with DU-145 prostate was 84.1%; in the experiment with K-562 leukemia, 84.1%; in the experiment with MALME-3M melanoma, -5.58% (active); in the experiment with MDA-MB-231 breast, 29.9%; in the experiment on SF-268 CNS it was 79%; in the experiment on SF-295 CNS it was 98.9%. For the same compound, the growth in the experiment with SF-539 CNS was 31.9%; in the experiment on UACC-257 melanoma, 86.1%; with M14 melanoma it was 65.1%.
On to `Cn1cc(-c2cc(N)n3nc(-c4c[nH]c5ccc(Br)cc45)cc3n2)c2cc(Br)cnc21`, for which the growth with DU-145 prostate was -75.6% (active); with K-562 leukemia it was -27.4% (active); with MALME-3M melanoma it was -92.1% (active); in the experiment with MDA-MB-231 breast, -82.5% (active); in the experiment with RXF 393 renal, -71.2% (active); in the experiment with SF-268 CNS, -22.5% (active). The growth is -86.4% (active) with SF-295 CNS, -97.6% (active) in the experiment on SF-539 CNS, -65.4% (active) in the experiment on UACC-257 melanoma and -90.6% (active) with M14 melanoma.
In the case of `Cc1noc2c(Cc3ccc([N+](=O)[O-])cc3)nn(CC(=O)N/N=C/c3ccc(Br)cc3)c(=O)c12`, the growth in the experiment with DU-145 prostate is 74.9%; in the experiment on K-562 leukemia, 88.7%; with MALME-3M melanoma it was 66%; in the experiment with MDA-MB-231 breast, 46.4%; in the experiment with SF-268 CNS, 72.1%; in the experiment on SF-295 CNS it was 89.5%. Further, the growth in the experiment with SF-539 CNS is 26.1%; with UACC-257 melanoma, 106%; in the experiment with M14 melanoma, 93.4%.
On to `Cc1ccc2nc(-c3ccc(-c4nnc(SCC(=O)Nc5ccc(Br)cc5)o4)cc3)[nH]c2c1`, for which the growth was 82.9% in the experiment on DU-145 prostate; 7.89% (active) in the experiment on K-562 leukemia; 87.1% with MALME-3M melanoma; 77.9% with MDA-MB-231 breast; 80.6% with SF-268 CNS; 63.8% in the experiment on SF-295 CNS. Moreover, the growth in the experiment with SF-539 CNS was 68.3%; with UACC-257 melanoma, 96.5%; in the experiment with M14 melanoma it was 66.6%.
As for `CC(C)C1=C[C@@]23CC[C@@H]4[C@](C)(CCC[C@]4(C)C(=O)NCc4ccccc4)[C@H]2C[C@@H]1[C@H]1C(=O)OC(=O)[C@H]13`, the growth was 55.3% in the experiment on DU-145 prostate; 21.5% in the experiment with K-562 leukemia; 87% in the experiment on MALME-3M melanoma; 77.1% in the experiment with MDA-MB-231 breast; 46.6% in the experiment with SF-268 CNS; 17.8% with SF-295 CNS. The growth with SF-539 CNS is 63.2%; with UACC-257 melanoma, 82.1%; with M14 melanoma it was 54.3%.
With `O=c1[nH]c2ccc(Cl)cc2cc1CSc1ccc(Nc2nccc(-c3ccc4ccccc4c3)n2)cc1`, the growth in the experiment with DU-145 prostate was 38.3%; in the experiment with K-562 leukemia it was 85.7%; in the experiment on MALME-3M melanoma it was 20%; in the experiment with MDA-MB-231 breast, 55.2%; in the experiment with SF-268 CNS it was 68%; in the experiment with SF-295 CNS, 111%. The values for the growth with SF-539 CNS, with UACC-257 melanoma and in the experiment on M14 melanoma were 94.1%, 112% and 88.4%, respectively.
For `O=C(Cc1ccc2c(c1)CN(C1CCC(=O)NC1=O)C2=O)NCCc1ccccc1` (centres undefined), the growth with DU-145 prostate was 66.8%; in the experiment with K-562 leukemia, 20.2%; in the experiment on MALME-3M melanoma it was -59.7% (active); in the experiment with MDA-MB-231 breast it was -32.2% (active); in the experiment with SF-268 CNS, 31.3%; in the experiment on SF-295 CNS, 17%. Also, the growth is 29.1% in the experiment on SF-539 CNS, 92.2% in the experiment with UACC-257 melanoma and 7.92% (active) in the experiment on M14 melanoma.
As for `O=C(CSc1nnc(-c2ccc3nc(-c4ccccc4)[nH]c3c2)o1)Nc1ccc(Br)cc1`, the growth with DU-145 prostate is 78.2%; in the experiment with K-562 leukemia, 18.4%; with MALME-3M melanoma, 5.76% (active); with MDA-MB-231 breast, 52.3%; in the experiment with SF-268 CNS, 87.8%; in the experiment on SF-295 CNS it was 74.3%. Further, the growth in the experiment with SF-539 CNS is 8.7% (active); in the experiment on UACC-257 melanoma, 98.8%; in the experiment on M14 melanoma it was 52.3%.
